# Screens (PubChem)
# KDM4E inh: blocks human JMJD2E demethylase activity. JMJD2E catalytic domain, FDH-coupled NADH fluorescence (FDH is formaldehyde dehydrogenase). B2RXH2. Potency, µM (series often up to 57.1 µM), without a hit: at the top dose activity change, negative = inhibition, usual class: inhibitors. actives 1.6% (n = 230,000); active = well fitted inhibition curve with a large enough effect, not every such curve was filed as active; inconclusive = small, poorly fitted or top-dose-only effect, or another doubt; inactive = no such curve, though single readings can be large or run the other way;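 note: potency is the fitted concentration of half-maximal effect; 0% = wells with enzyme and -100% = buffer wells without enzyme; nearly all actives have a fitted effect of over 50% in size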
# HP1b chromo inh: HP1-beta chromodomain-methylated histone interaction inhibition; Potency, µM (series often up to 114 µM), for the others: at the top dose activity change, negative = inhibition, hits mostly inhibitors; AlphaScreen HP1-beta / biotin-H3K9me3 peptide binding; P83916; actives 0.56% (n = 390,000); note: potency is the fitted concentration of half-maximal effect; nearly all actives have a fitted effect of over 70% in size
#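 Compound inhibition of the preformed complex between 50 nM HP1-beta and 50 nM biotinylated H3K9me3 peptide was read by AlphaScreen. Buffer was PBS pH 7.4 with 0.01% Tween-20. Incubations ran 30 min at room temperature, with 10 ug/mL donor/acceptor beads.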
# BAZ2B block: inhibitors of human BAZ2B bromodomain; Potency, µM (top dose mostly 114 µM), inactives show at the highest dose activity change, negative = inhibition, most hits filed as inhibitors; actives 4.4% (n = 360,000); AlphaScreen BAZ2B-H3K14Ac peptide displacement; Q9UIF8; note: potency is the fitted concentration of half-maximal effect; % is set by controls: 0 for no effect and ±100 for the full control effect; nearly all actives have a fitted effect of over 60% in size
#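 Protein-peptide AlphaScreen: BAZ2B 50 nM, b-H3K14Ac 50 nM, 1x PBS pH 7.4 + 0.01% Tween-20. Preincubation 30 min RT; cpd 30 min RT (top 110 uM); beads 20 min RT, light-protected.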
# JMJD2A Tudor inh: JMJD2A Tudor domain (human) inhibition | O75164 | AlphaScreen JMJD2A-Tudor / H3K4me3 peptide binding | Potency, µM (top dose mostly 114 µM), for the others: at the highest dose activity change, negative = inhibition, actives largely listed as inhibitors | actives 4.4% (n = 390,000) | AID 504339; note: potency is the fitted concentration of half-maximal effect; % is set by controls: 0 for no effect and ±100 for the full control effect; nearly all actives have a fitted effect of over 50% in size
# Target sequence (O75164 whole entry, looked up, the tested form may be a part): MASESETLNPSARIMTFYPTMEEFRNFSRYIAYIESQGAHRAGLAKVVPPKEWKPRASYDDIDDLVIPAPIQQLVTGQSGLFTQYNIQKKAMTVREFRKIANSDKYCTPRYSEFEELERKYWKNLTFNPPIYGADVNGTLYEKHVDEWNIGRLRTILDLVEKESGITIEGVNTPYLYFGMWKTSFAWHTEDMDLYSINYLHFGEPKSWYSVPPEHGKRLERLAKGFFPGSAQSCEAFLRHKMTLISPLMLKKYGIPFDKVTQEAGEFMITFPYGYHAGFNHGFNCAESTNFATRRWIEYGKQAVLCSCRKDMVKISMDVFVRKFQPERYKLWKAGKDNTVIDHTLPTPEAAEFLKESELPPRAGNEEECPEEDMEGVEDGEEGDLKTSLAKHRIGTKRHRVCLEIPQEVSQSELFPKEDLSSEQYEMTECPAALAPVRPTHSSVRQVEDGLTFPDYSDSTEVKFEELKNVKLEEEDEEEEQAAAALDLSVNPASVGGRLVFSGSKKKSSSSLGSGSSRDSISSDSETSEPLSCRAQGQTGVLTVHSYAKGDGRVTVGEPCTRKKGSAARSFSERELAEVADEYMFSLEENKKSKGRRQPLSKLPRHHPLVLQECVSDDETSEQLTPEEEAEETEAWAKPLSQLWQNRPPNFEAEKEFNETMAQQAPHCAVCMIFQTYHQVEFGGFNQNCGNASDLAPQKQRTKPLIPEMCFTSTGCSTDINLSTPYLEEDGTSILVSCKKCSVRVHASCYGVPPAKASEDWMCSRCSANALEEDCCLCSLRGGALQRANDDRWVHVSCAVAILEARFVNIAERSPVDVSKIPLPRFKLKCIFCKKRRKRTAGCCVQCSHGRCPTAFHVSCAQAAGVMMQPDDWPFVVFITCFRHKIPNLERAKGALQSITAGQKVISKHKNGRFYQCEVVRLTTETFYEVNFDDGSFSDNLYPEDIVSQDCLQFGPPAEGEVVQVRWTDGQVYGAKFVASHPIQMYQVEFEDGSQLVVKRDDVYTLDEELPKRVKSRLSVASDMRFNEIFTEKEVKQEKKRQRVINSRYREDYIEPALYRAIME
# PI5P4Ka inh: inhibitors of human PI5P4K alpha; actives 1.2% (n = 330,000); PI5P4Kalpha enzyme, ADP-Glo luminescence, 60 min; hits give low values; P48426; max response, %; active = max response of -50% or lower; inconclusive = between -30% and -50%; inactive = -30% or higher; note: value at the top dose of about 77 µM; % is set by controls: 0 for no effect and ±100 for the full control effect
#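 Luminescence from ADP-Glo served as readout of PI5P4Kalpha activity in a qHTS format. Reaction: enzyme, substrate, compound, ATP at 5 microM final, 60 min at RT.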
# L3MBTL1 block: blocks human L3MBTL1; Q9Y468; AlphaScreen L3MBTL1–H3K9me1 peptide binding; Potency, µM (top dose mostly 57.1 µM), for inactives: at the highest dose activity, negative = inhibition, actives largely listed as inhibitors; AID 485360; actives 0.66% (n = 230,000); note: potency is the fitted concentration of half-maximal effect; % is set by controls: 0 for no effect and ±100 for the full control effect; nearly all actives have a fitted effect of over 60% in size
#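 AlphaScreen assay: L3MBTL1 (50 nM final) was preincubated 30 min at room temperature with biotinylated H3(1-15)K9me1 peptide (75 nM final), then 30 min with library compounds; streptavidin donor and nickel chelate acceptor beads (10 ug/mL final) added, 30 min dark.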
# Starred values were filed as active, the others as inactive; ? = inconclusive; nt = not tested or not shown; ! = not active in a repeat; [ ] = dose if it differs, or a comment. Shown are actives, neighbours in structure and some others; about 5.7% of the full set was active somewhere. Unless noted, calls come from the whole dose curve; as a rule, active = well fitted inhibition curve with a large enough effect; inconclusive = small, poorly fitted or top-dose-only effect; inactive = no such curve, though single readings can be large or run the other way.
SMILES,KDM4E inh,HP1b chromo inh,BAZ2B block,JMJD2A Tudor inh,PI5P4Ka inh,L3MBTL1 block
O=S(=O)(O)c1ccc(NN=Cc2ccccc2O)cc1,nt,1%[57 µM],nt,100µM*,-13,nt
CCCCCc1cc(=O)oc2c(C(CCN3CCCC(C)C3)c3ccc4c(c3)OCO4)c(OC)cc(OC)c12 (stereo unspecified),10%,-7%,32µM*,?,-5,nt
Cc1cc(C(=O)N2CCC(Cc3ccccc3)CC2)ccc1[N+](=O)[O-],-4%,3%,-20%[57.1 µM],-25%,nt,-9%
Cc1c(NC(=S)SCc2ccccc2)c(=O)n(-c2ccccc2)n1C,5%,51%,-6%,1%,-14,1%
Cc1cccc(C(=O)OCc2cc(=O)n3ccsc3n2)c1,nt,-3%,-5%,-6%,nt,nt
CCCC(=O)Nc1nc2n(n1)C(c1ccccc1)CC(=O)N2 (stereo unspecified),9%,16%,0%[57.1 µM],-17%,0,-2%
O=C(O)/C(=C\c1ccco1)NC(=O)c1cccc2ccccc12,-8%,-11%,?,89µM*,nt,?
Cc1nn(-c2ccccc2)c(OC(=O)c2cccs2)c1S(=O)(=O)c1ccc([N+](=O)[O-])cc1,-8%,13%,79µM*,?,nt,nt
CCCC(=O)C1=C(N(C)c2ccccc2)CC(C)(C)CC1=O,nt,27%,6%,-8%,2,-4%
CCC(C)NC(=O)CN1C(=O)c2cccnc2Oc2ccc(C)cc21 (stereo unspecified),nt,40%,13%,50µM*,nt,nt
CCOc1ccc(C(=O)Nc2ccc3oc(-c4ccc5ccccc5c4)nc3c2)cc1,nt,25%,0%,6%,nt,nt
O=C(O)CCC(C(=O)O)n1c(O)c(C2=c3ccccc3=NC2=O)sc1=S (stereo unspecified),-15%,0%,?,-14%,-15,nt
COc1ccc(Nc2cc(C)c3c(O)cccc3n2)cc1,-27%,-13%,45µM*,-28%[11.4 µM],-27,nt
Cc1ccnc2c1ccc1cccnc12,nt,43%,2.8µM*,5.6µM*,6,3.5µM*
Cc1ccc(S(=O)(=O)NNC(=O)c2ccc(O)cc2)cc1,-17%,22%,-18%,2%,0,-4%
CCC(C)NC(=O)Cn1c(=O)n(CCCC(=O)NCc2ccc(C)cc2)c(=O)c2ccccc21 (stereo unspecified),nt,22%,0%,7%,nt,nt
O=[N+]([O-])c1cc(C(F)(F)F)cc([N+](=O)[O-])c1NN=C1CCCCC1,?,20µM*,11µM*,22µM*,-15,?
Fc1ccc(-c2n[nH]c(=S)n2CC2CCCO2)cc1 (stereo unspecified),-9%,6%,-37%,-4%[11.4 µM],5,nt
COc1ccc2[nH]c(S(=O)Cc3ncc(C)c(OC)c3C)nc2c1 (stereo unspecified),nt,nt,-29%,50µM*,-12,nt
O=C1OC(c2ccccc2)/C(=C(/O)c2ccccc2)C1=O (stereo unspecified),-13%,0%,0%,35µM*,-9,nt
COCCCNCC(=O)Nc1ccc(OC(F)(F)F)cc1,-18%,-10%,?,2.8µM*,-2,8%
O=C1c2ccccc2NC(c2ccccc2Cl)N1N=C1CCCCCC1 (stereo unspecified),?,45%,0%,-16%,8,-3%
CSC1=C(C#N)C(c2ccccc2Cl)C2=C(N1)c1ccccc1C2=O (stereo unspecified),-7%,?,-31%[57.1 µM],32µM*,-2,0%
O=C(Nc1ccc(CN2CCOCC2)cc1)c1ccc2ccccc2c1,nt,12%,-14%,-16%,2,nt
COc1cccc(CNC(=O)c2[nH]c3cc(C)ccc3c2Sc2ccccc2)c1,nt,4%,-32%,?,nt,nt
SMILES,KDM4E inh,HP1b chromo inh,BAZ2B block,JMJD2A Tudor inh,PI5P4Ka inh,L3MBTL1 block
O=C(CC1N=C2c3ccccc3N=C(SCc3ccc(Cl)cc3)N2C1=O)NCCc1ccccc1 (stereo unspecified),nt,31%,0%,79µM*,nt,nt
COc1cccc(CN2CCN(Cc3cc(OC)c(OC)c(OC)c3)CC2)c1OC,nt,?,56µM*,7.9µM*,9,-2%
COc1ccc(N/N=C(/C(C)=O)N2CCCc3ccccc32)cc1,-3%,?,?,35µM*,2,-18%
COc1cccc(-n2c(SCc3cc(=O)oc4cc(O)c(O)cc34)nc3ccccc3c2=O)c1,13µM*,?,35µM*,40µM*,-61*,32µM*
O=C(CN1CCN(c2ccc(Cl)cc2)CC1)Nc1ccc(F)cc1F,nt,53%,6%,-3%,nt,nt
COc1ccc(N2CCN(Cc3nnc(-c4cccc(Br)c4)o3)CC2)cc1,nt,?,45µM*,79µM*,nt,nt
COc1ccc(OC)c(NC(=O)Nc2ccc3[nH]ccc3c2)c1,nt,11%,nt,-17%,4,nt
CN1CCN(C(=O)C2CCCN(S(=O)(=O)c3ccc(Cl)cc3)C2)CC1 (stereo unspecified),nt,?,50µM*,0.71µM*,1,nt
CC1Oc2ccccc2OC1(O)c1ccccn1 (stereo unspecified),5%,41%,-24%,50µM*,-2,9%
Fc1ccc(-c2n[nH]c(=S)n2/N=C/c2c[nH]c3ccccc23)cc1,0%,20%,8%,?,10,8%
O=C(O)c1cn(C2CC2)c2cc(N3CCN(S(=O)(=O)c4ccc5c(c4)OCCO5)CC3)c(F)cc2c1=O,?,-19%,50µM*,?,-3,3%
CC(=O)Nc1ccn(C2OC(C(COC(C)=O)NC(=O)C(Cc3ccccc3)NC(=O)OC(C)(C)C)C(OC(C)=O)C2OC(C)=O)c(=O)n1 (stereo unspecified),nt,20%,nt,-19%,nt,nt
CC1=C(C(=O)N2CCN(c3cccc(C)c3C)CC2)C2(CCCCC2)OC1=O,nt,21%,79µM*,-20%,nt,nt
COc1ccc(-c2csc(=Nc3ccccc3)n2CCO)cc1,-7%,?,13µM*,45µM*,2,-26%
CCc1nn2c(=O)cc(-c3ccncc3)nc2s1,nt,nt,nt,-10%,nt,nt
Cc1cc(C(=O)OCC(=O)Nc2ccc(F)cc2)c(C)o1,12%,25%,6%,-11%,0,nt
COc1ccc(N2CC(NC(=O)C3CCCCC3)CC2=O)cc1 (stereo unspecified),nt,3%,-9%,-9%,nt,nt
N#Cc1c2nc3ccccc3nc2n2cc(NC(=O)c3ccc(F)cc3)ccc12,2%,-19%,?,18µM*,?,-45%
COC(=O)c1cc(CN2CCN(c3ccccc3C)CC2)ccc1O,?,?,56µM*,2µM*,nt,nt
S=C(NCc1ccc2[nH]c3c(c2c1)CCCC3)Nc1ccccc1Cl,11%,?,35µM*,50µM*,0,-24%
CC(C)n1cnc2cc(NCc3nc4ccccc4n3C)ccc21,-2%,10%,?,?,-5,-10%
